# PubChem BioAssay AID624246 (National Center for Advancing Translational Sciences (NCATS), 2012)
# Out of some 370,000 compounds screened, about 100 (0.027%) were called active. The call rests on the fitted dose curve; in most records, active means well fitted inhibition curve with a large enough effect in the polarisation, with a control signal flat; inconclusive means small, poorly fitted or top-dose-only effect, or effect the other way, or a change in a side signal; inactive means no such curve, though single readings can be large or run the other way; the % refers to the polarisation. This excerpt belongs to a sample that is enriched for actives.
# Biological target: Transcriptional regulator ERG (Homo sapiens) (UniProt P11308)
# Assay: qHTS for Small Molecule Inhibitors of the ERG Ets/DNA interaction; on FP activity, negative = inhibition: % of control where 0% means no effect
# Conditions: fluorescence polarization, His-ERG Ets domain / labelled DNA; series mostly up to 76.9 µM; FP activity, negative = inhibition: at the top concentration
# From the text: The Ets family of proteins is a family of ~30 conserved transcription factors defined by the presence of an ~85 amino acid domain referred to as the Ets domain, which mediates sequence-specific DNA binding to a core DNA element GGAA/T.The Ets family member ERG has been linked to several neoplasms. […] More extensive studies of the effects of over-expression of ERG in prostate cells have recently been carried out and have shown that over-expression of ERG results in increased invasion. […] We will carry out a high throughout screen to identify inhibitors of the interaction between ERG and DNA using a fluorescence polarization (FP) assay with a His-tagged ERG Ets domain and fluorescently-labeled DNA probes to develop small molecule inhibitors of this interaction as probes to test this hypothesis and lay the groundwork for the development of targeted therapies against ERG. NIH Molecular Libraries Probe Production Network [MLPCN] NIH Chemical Genomics Center [NCGC] Grant: NS066464 PI Name: John Bushweller, University of Virgina
# 1.5 ul of protein solution (1 uM ERG domain in 300mM KCl, 50mM Tris-HCl, 1mM EDTA, 1mM DTT, pH 7.5); 20 nl Control plate and compound library plate; 1.5 ul mixture of 5 nM Fluorescein-DNA and 100nM Texas-615-DNA solution in same buffer as above solution; measure fluorescence polarization sequentially for fluorescein (Excitation = 480 nm, Emission = 535s, 535p nm) and Texas red (Excitation = 555 nm, Emission = 632s, 632p nm).
# Potency means the concentration at half of the fitted maximal effect.
# Sequence of Transcriptional regulator ERG (Homo sapiens) (P11308 whole entry, looked up): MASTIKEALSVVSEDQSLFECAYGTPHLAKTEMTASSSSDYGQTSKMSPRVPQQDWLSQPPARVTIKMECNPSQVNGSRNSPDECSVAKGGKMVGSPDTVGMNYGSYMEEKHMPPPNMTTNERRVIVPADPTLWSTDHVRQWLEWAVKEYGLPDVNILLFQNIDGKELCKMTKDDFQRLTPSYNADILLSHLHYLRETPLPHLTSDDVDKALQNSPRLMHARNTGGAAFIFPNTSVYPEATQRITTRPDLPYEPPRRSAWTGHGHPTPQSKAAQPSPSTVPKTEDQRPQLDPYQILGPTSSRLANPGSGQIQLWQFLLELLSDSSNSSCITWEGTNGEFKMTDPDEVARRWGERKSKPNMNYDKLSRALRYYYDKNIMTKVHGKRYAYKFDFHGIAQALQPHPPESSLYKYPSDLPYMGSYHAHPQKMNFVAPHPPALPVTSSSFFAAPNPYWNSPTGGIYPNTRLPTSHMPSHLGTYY
SMILES,"FP activity, negative = inhibition",Potency
COCCn1c(C)cc(C(=O)COC(=O)CNC(=O)c2ccco2)c1C,–,7.94 µM (active)
COc1cc(NC(=O)CCn2nc(C)cc2C)cc(OC)c1OC,5.03% (inactive),–
COc1cc(NC(=O)Cn2c(=O)n(Cc3ccco3)c(=O)c3oc4ccccc4c32)cc(OC)c1,7.39% (inactive),–
CC(=O)c1c(C)n(S(=O)(=O)c2ccc(Cl)cc2)c2ccc(NS(=O)(=O)c3ccc(Cl)cc3)cc12,-4.05% (inactive),–
Cc1ccc(CCNC(=O)C2CCN(c3nnc(-n4cccc4CNc4ccc(C)cc4)s3)CC2)cc1,0.384% (inactive),–
CCN(CC)CCNC(=O)CN1N=C(c2ccc(OC)cc2)CCC1=O,-3.32% (inactive),–
Cc1nn(CC(=O)O)c(=O)c2cc3cc(F)ccc3n12,-2.51% (inactive),–
Cc1ccc(OCCSc2nc(C)c(Cc3ccccc3)c(=O)[nH]2)cc1,1.16% (inactive),–
Cc1cc(C)cc(OCC(=O)Nc2ccc(N3CCOCC3)cc2N2CCOCC2)c1,–,28.2 µM (active)
COC(=O)c1cc(S(=O)(=O)N2CCN(c3cc(Cl)ccc3C)CC2)c[nH]1,-1.55% (inactive),–
O=C1N(Cc2ccccc2)c2ccc(Cl)cc2C1(O)c1c[nH]c2ccccc12 (stereo unspecified),0.882% (inactive),–
Cc1cc(C)c(-c2n[nH]c3c2C(c2ccccc2F)N(CCO)C3=O)c(O)c1 (stereo unspecified),-4.81% (inactive),–
CCc1ccc(NC(=O)c2nn(-c3ccc(C)cc3)c(=O)n(C)c2=O)cc1,-0.735% (inactive),–
CSc1nc(Nc2ccc(F)cc2)cc(-c2ccccc2)n1,2.27% (inactive),–
CSc1ncc(Cl)c(C(=O)Nc2ccc(S(=O)(=O)N3CCCC(C)C3)cc2)n1 (stereo unspecified),0.507% (inactive),–
Cc1ccc(Cl)cc1NC(=O)CCC(=O)N1CC(C)Sc2ccccc21 (stereo unspecified),3.77% (inactive),–
Cc1ccc(C)c(CNC(=O)c2cc3ccccn3n2)c1,-10.3% (inactive),–
COC(=O)c1scc(-c2ccccc2)c1S(=O)(=O)Nc1ccccc1,0.898% (inactive),–
CCCN1CCc2nc(N3CCN(C)CC3)ncc2C1,1.55% (inactive),–

SMILES,"FP activity, negative = inhibition",Potency
CCOc1cccc(CC(=O)N2CCc3c([nH]c4ccccc34)C2c2ccc(F)cc2)c1OCC (stereo unspecified),1.73% (inactive),–
O=C(CC1N=C2c3ccccc3N=C(SCc3ccc(F)cc3)N2C1=O)NCc1cccs1 (stereo unspecified),10.7% (inactive),–
Cc1ccc(-c2cn3c(n2)sc2cc(C(=O)NCc4cccs4)ccc23)c(C)c1,1.59% (inactive),–
CCOC(=O)c1ccc(NC(=O)C2CC(=O)N(c3ccc(C(C)C)cc3)C2)cc1 (stereo unspecified),-0.232% (inactive),–
Cc1cc(C)cc(OCC(=O)Nc2nc(-c3ccc(F)cc3)ns2)c1,-4.35% (inactive),–
Cc1ccc2oc(=O)c3cnn(CC(=O)NCc4ccccc4Cl)c3c2c1,-1.05% (inactive),–
O=C(NCc1ccc2c(c1)CCN2C(=O)c1ccccc1)Nc1cc(F)ccc1F,-0.322% (inactive),–
O=C(/C=C/c1ccccc1)Nc1cc(-c2nc3cc(Cl)ccc3o2)ccc1Cl,4.72% (inactive),–
C/C(=N/NC(=O)CCc1ccccc1)c1ccco1,–,28.2 µM (active)
COC(=O)c1ccc(NC(=O)c2cnn(-c3ccc(Cl)cc3)c2C2CCN(C(=O)OC(C)(C)C)CC2)cc1,2.85% (inactive),–
Cc1ccc(C)c(Nc2nnc(-c3ccc(C)c(S(=O)(=O)N4CCCCC4)c3)c3ccccc23)c1,0.916% (inactive),–
COc1ccc(NC(=O)CCCc2nnc3n(CCC(C)C)c(=O)c4sccc4n23)c(OC)c1,3.52% (inactive),–
O=C(Cn1c(=O)n(-c2ccc(F)cc2)c(=O)c2sccc21)Nc1cccc(C(F)(F)F)c1,-2.35% (inactive),–
Cc1cccc(NC(c2cccc(F)c2)c2ccc3ccc(C)nc3c2O)n1 (stereo unspecified),-6.48% (inactive),–
COc1ccc(CCNC(=O)c2c3c(nc4ccccc24)C(=O)N(C2CCCCC2)C3)cc1OC,0.33% (inactive),–
COc1ccc(-c2nc(CN3CCC(C(=O)NCCN(CC(C)C)CC(C)C)CC3)c(C)o2)cc1OC,4.85% (inactive),–
Cc1cccc(C(=O)Nc2ccc(S(=O)(=O)N3CCCCC3c3cccnc3)cc2)c1 (stereo unspecified),3.94% (inactive),–
COc1ccccc1CNC(=O)CCCn1c(=O)c2ccccc2n(CC(=O)Nc2ccc(C)cc2Cl)c1=O,9.36% (inactive),–
COc1cccc2cc(/C(C)=N/NC(=O)c3ccco3)oc12,-10.8% (inactive),–

SMILES,"FP activity, negative = inhibition",Potency
CCOC(=O)c1[nH]c(C)c(CCC(=O)NCc2ccccc2C)c1C,-3.1% (inactive),–
CC(C)Cn1c(=O)c2ccccc2n2c(CCC(=O)N3CCN(c4cccc(Cl)c4)CC3)nnc12,1.77% (inactive),–
O=C(CSc1nc(=O)[nH]c2c1CCCC2)Nc1cc(C(F)(F)F)ccc1Cl,-2.51% (inactive),–
COc1ccccc1CN1CCC(CNC(=O)c2cnn(-c3ccccc3Cl)c2C2CCN(C(=O)OC(C)(C)C)CC2)CC1,2.12% (inactive),–
COc1ccc(CNC(=O)CC2Oc3ccc(C)cc3NC2=O)cc1 (stereo unspecified),1.76% (inactive),–
COc1ccc(OC)c(CNC(=O)Cn2nc(C)c3c(C)n(-c4ccccc4)nc3c2=O)c1,3.15% (inactive),–
C/C(CC(=O)NC(C)(C)C)=N\NC(=O)c1ccco1,3.01% (inactive),–
Cc1oc(-c2ccccc2F)nc1CN1CCC(C(=O)NCCc2ccc(Cl)cc2)CC1,-1.13% (inactive),–
CC1=C(C(=O)OCC(C)C)C(c2ccc(OCc3ccccc3)cc2)N2C(=O)CCSC2=N1 (stereo unspecified),-0.84% (inactive),–
Cc1ccc(C(=O)NCCSc2c(C)[nH]c3ccccc23)cc1C,-6.47% (inactive),–
Cc1cccc(C(=O)Nc2ccc(-c3nc4ncccc4o3)cc2C)c1,-3.97% (inactive),–
CCc1cccc(C)c1NS(=O)(=O)c1ccc(-c2cc(C)no2)s1,-4.44% (inactive),–
CC(=O)Nc1ccc(NC(=O)CCCc2nc(-c3ccc(C(C)(C)C)cc3)no2)cc1,3.14% (inactive),–
CCc1ccc(C(=O)CC2(O)C(=O)N(CCc3ccccc3)c3ccc(Br)cc32)cc1 (stereo unspecified),-0.514% (inactive),–
Cc1ccccc1C(=O)NCc1nc(-c2ccc(Cl)cc2)no1,-2.03% (inactive),–
Cc1ccc(-c2cc(C(F)(F)F)c(C#N)c(SCC(=O)Nc3ccccc3)n2)cc1,-0.0269% (inactive),–
CCOC(=O)c1ccc(CN(Cc2ccccc2)S(=O)(=O)c2ccc(Cl)cc2)cc1,0.277% (inactive),–
Cc1nn(-c2ccc(N3CCCCC3)nn2)c(C)c1CCC(=O)NCc1ccccc1F,-5.53% (inactive),–
